Laboratory results: PubChem BioAssay (NCI)
The panel holds about 83,000 compounds, 20% with a hit somewhere; the sample as a whole holds those more often.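 The endpoint reported here, percent growth, reads 100 for growth as untreated, 0 for no net growth and -100 for all cells dead.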 Active and inactive are the calls of the source. Rule for the calls: active = growth percent below 10; inactive = the rest.

What was measured:
Assay in all cases: NCI-60 one-dose screen, 48 h (100 = growth as untreated, 0 = no growth, -100 = all killed)
Conditions in all cases: 10 µM unless noted
NCI-H23 lung = test system: NCI-H23 lung
NCI-H226 lung = test system: NCI-H226 lung
NCI-H322M lung = test system: NCI-H322M lung
HOP-62 NSCLC = test system: HOP-62 NSCLC
NCI-H460 lung = test system: NCI-H460 lung
HOP-92 NSCLC = test system: HOP-92 NSCLC
NCI-H522 lung = test system: NCI-H522 lung
A549/ATCC NSCLC = test system: A549/ATCC NSCLC
786-0 renal = test system: 786-0 renal
COLO 205 colon = test system: COLO 205 colon

Measured: growth

O=C(/C=C/c1cccc(Cl)c1)c1cccc(OCCCOc2cccc(C(=O)/C=C/c3cccc(Cl)c3)c2)c1
inactive: NCI-H23 lung 89.2% | NCI-H226 lung 96.3% | NCI-H322M lung 106% | HOP-62 NSCLC 102% | NCI-H460 lung 103% | HOP-92 NSCLC 66.8% | NCI-H522 lung 87.4% | A549/ATCC NSCLC 100% | 786-0 renal 98.8% | COLO 205 colon 106%

O=C1c2ccc3c4c5ccc(c24)C(=O)N1CCCOCCCCOCCCNCc1ccc(cc1)CNCCCOCCCCOCCCN(C3=O)C5=O
active: NCI-H23 lung -52.3% | NCI-H322M lung 0.552% | NCI-H460 lung 3.03% | NCI-H522 lung -39.2% | A549/ATCC NSCLC -40.1% | 786-0 renal -6.67% | COLO 205 colon -71%
inactive: NCI-H226 lung 72.8% | HOP-62 NSCLC 33.6% | HOP-92 NSCLC 45.8%

CC(C)(Sc1cc(C(C)(C)C)c(O)c(C(C)(C)C)c1)Sc1cc(C(C)(C)C)c(OC(=O)CCCC(=O)O)c(C(C)(C)C)c1
inactive: NCI-H23 lung 39.9% | NCI-H226 lung 66.2% | NCI-H322M lung 60.4% | HOP-62 NSCLC 67% | NCI-H460 lung 37% | HOP-92 NSCLC 40.2% | NCI-H522 lung 46.4% | A549/ATCC NSCLC 35% | 786-0 renal 56.1% | COLO 205 colon 64.3%

Fc1cc2c(cc1Cl)N(c1ncnc3ccc(-c4ccc5n[nH]nc5c4)cc13)CC2
inactive: NCI-H23 lung 79.6% | NCI-H226 lung 88.1% | NCI-H322M lung 54.5% | HOP-62 NSCLC 72.3% | NCI-H460 lung 97.1% | HOP-92 NSCLC 31.5% | NCI-H522 lung 67.3% | A549/ATCC NSCLC 77.5% | 786-0 renal 78.6% | COLO 205 colon 109%

Cc1cccc(/C=C/c2c(C(=O)/C=C/c3ccccc3)c(C)nc3ccccc23)c1
active: NCI-H23 lung -57.9% | NCI-H226 lung -16.5% | NCI-H322M lung 9.28% | HOP-62 NSCLC -48.1% | NCI-H460 lung -71.8% | HOP-92 NSCLC -1.2% | NCI-H522 lung -58.7% | A549/ATCC NSCLC -34.8% | 786-0 renal -55.5% | COLO 205 colon -61.8%

O=C(Nc1ccc(Oc2cccc(F)c2)c(Cl)c1)c1cccnc1
inactive: NCI-H23 lung 44.9% | NCI-H226 lung 56.9% | NCI-H322M lung 50.8% | HOP-62 NSCLC 34% | NCI-H460 lung 24.7% | HOP-92 NSCLC 63.4% | NCI-H522 lung 36.2% | A549/ATCC NSCLC 35.5% | 786-0 renal 40.9% | COLO 205 colon 22.7%

N#Cc1nc(-c2ccc(F)cc2)oc1S(=O)(=O)N1CCCCC1
active: NCI-H522 lung -14.8% | COLO 205 colon -13.2%
inactive: NCI-H23 lung 65.7% | NCI-H226 lung 79% | NCI-H322M lung 94.3% | HOP-62 NSCLC 102% | NCI-H460 lung 101% | HOP-92 NSCLC 78.9% | A549/ATCC NSCLC 103% | 786-0 renal 86.4%

COCCNC(=O)Nc1ccc2nc(-c3cccs3)c(-c3cccs3)nc2c1
inactive: NCI-H23 lung 90% | NCI-H226 lung 92.8% | NCI-H322M lung 98.6% | HOP-62 NSCLC 101% | NCI-H460 lung 88.7% | HOP-92 NSCLC 80.8% | NCI-H522 lung 76.6% | A549/ATCC NSCLC 87.5% | 786-0 renal 96.9% | COLO 205 colon 107%

O=C(NCCCl)Nc1ncccc1OCc1ccccc1
inactive: NCI-H23 lung 99.6% | NCI-H226 lung 104% | NCI-H322M lung 92.4% | HOP-62 NSCLC 100% | NCI-H460 lung 101% | HOP-92 NSCLC 103% | NCI-H522 lung 85.3% | A549/ATCC NSCLC 103% | 786-0 renal 100% | COLO 205 colon 106%

CN(C)CC(C)(C)C(=O)/C=C/c1ccccc1
active: NCI-H23 lung -28.8% [25 µM] | NCI-H226 lung -17.9% [25 µM] | NCI-H322M lung -16.3% [25 µM] | NCI-H460 lung -27% [25 µM] | HOP-92 NSCLC -32.3% [25 µM] | NCI-H522 lung -81.1% [25 µM] | A549/ATCC NSCLC 0.382% [25 µM] | 786-0 renal -46.6% [25 µM] | COLO 205 colon -87% [25 µM]
inactive: HOP-62 NSCLC 12.3% [25 µM]

CS(=O)(=O)Nc1cc(-c2ccc3ncnc(Nc4ccc5c(cnn5Cc5ccc(F)cc5)c4)c3c2)cnc1Cl
active: HOP-92 NSCLC -17.5%
inactive: NCI-H23 lung 43.8% | NCI-H226 lung 66.8% | NCI-H322M lung 60.7% | HOP-62 NSCLC 43.5% | NCI-H460 lung 61.5% | NCI-H522 lung 43.7% | A549/ATCC NSCLC 78.7% | 786-0 renal 48.3% | COLO 205 colon 60.1%

CCOC(=O)c1c2c(n3cccc(F)c13)C(=O)c1ncccc1C2=O
active: NCI-H23 lung -0.249% | NCI-H226 lung -6.38% | NCI-H322M lung 6.61% | HOP-62 NSCLC -37.4% | NCI-H460 lung -22.1% | NCI-H522 lung 1.44% | A549/ATCC NSCLC -9.79% | 786-0 renal -17.3% | COLO 205 colon 7.04%
inactive: HOP-92 NSCLC 38.5%

CC(C)c1ccc(C(=O)Nc2sc3c(c2C(N)=O)CCC(=O)C3)cc1
active: NCI-H23 lung -7.38% | NCI-H460 lung 1.37% | HOP-92 NSCLC -32% | NCI-H522 lung -55.8% | COLO 205 colon -43.6%
inactive: NCI-H226 lung 50.9% | NCI-H322M lung 69.4% | HOP-62 NSCLC 26.2% | A549/ATCC NSCLC 16.8% | 786-0 renal 19.7%

CN(C)Cc1ccc(O)c(C(=O)O)c1
inactive: NCI-H23 lung 104% | NCI-H226 lung 108% | NCI-H322M lung 109% | HOP-62 NSCLC 106% | NCI-H460 lung 105% | HOP-92 NSCLC 95.5% | NCI-H522 lung 102% | A549/ATCC NSCLC 109% | 786-0 renal 107% | COLO 205 colon 117%

CC1CCN(CCOc2ccc(CNc3ccc4nc(CCC5CCCCC5)[nH]c4c3)cc2)CC1
active: 786-0 renal -55.6% | COLO 205 colon -84.7%
inactive: NCI-H23 lung 71.7% | NCI-H226 lung 30.9% | NCI-H322M lung 58.5% | HOP-62 NSCLC 61.5% | NCI-H460 lung 27.1% | HOP-92 NSCLC 16% | NCI-H522 lung 44.8% | A549/ATCC NSCLC 55.3%

Cc1ccc(CNc2ccc3nc(CCC4CCCCC4)[nH]c3c2)cc1
active: HOP-92 NSCLC 0.719% | NCI-H522 lung 9.99% | COLO 205 colon -30%
inactive: NCI-H23 lung 30.6% | NCI-H226 lung 43.2% | NCI-H322M lung 92.3% | HOP-62 NSCLC 73% | NCI-H460 lung 58.4% | A549/ATCC NSCLC 63.3% | 786-0 renal 52.2%

C=C1C(=O)O[C@H]2[C@H]1CC/C(COC(=O)c1cc3ccccc3s1)=C\CC[C@@]1(C)O[C@@H]21
active: NCI-H23 lung -46.4% | NCI-H226 lung -51.1% | NCI-H322M lung -25.8% | HOP-62 NSCLC -61.6% | NCI-H460 lung -57.3% | HOP-92 NSCLC -74.4% | NCI-H522 lung -70.1% | A549/ATCC NSCLC -51.1% | 786-0 renal -83.4% | COLO 205 colon -71.3%

Cc1ccc(Nn2c(SCC(=O)Nc3nc(-c4ccccc4)cs3)nc(C)c2C)cc1
inactive: NCI-H23 lung 39.4% | NCI-H226 lung 46.3% | NCI-H322M lung 96% | HOP-62 NSCLC 73.1% | NCI-H460 lung 78.1% | HOP-92 NSCLC 59.9% | NCI-H522 lung 49.7% | A549/ATCC NSCLC 46.3% | 786-0 renal 82.3% | COLO 205 colon 27.1%

Cn1c(=O)cc2c3c(c(NCCCO)ccc31)C(=O)c1ccccc1-2
inactive: NCI-H23 lung 47.2% | NCI-H226 lung 38.4% | NCI-H322M lung 41.4% | HOP-62 NSCLC 43.8% | NCI-H460 lung 16.8% | HOP-92 NSCLC 74.8% | NCI-H522 lung 22.2% | A549/ATCC NSCLC 33.5% | 786-0 renal 38.6% | COLO 205 colon 27.8%

O=C(OC(CO)C(=O)NC12CC3CC(CC(C3)C1)C2)c1ccc(Cl)cc1 (stereo not given)
inactive: NCI-H23 lung 105% | NCI-H226 lung 92.4% | NCI-H322M lung 102% | HOP-62 NSCLC 103% | NCI-H460 lung 107% | HOP-92 NSCLC 87.2% | NCI-H522 lung 99.3% | A549/ATCC NSCLC 97.2% | 786-0 renal 101% | COLO 205 colon 110%

CCN(CC)c1ccc(\C=N/N=C(N)/C(N)=N\N=C/c2ccc(N(CC)CC)cc2)cc1
inactive: NCI-H23 lung 94.9% | NCI-H226 lung 103% | NCI-H322M lung 105% | HOP-62 NSCLC 93.1% | NCI-H460 lung 109% | HOP-92 NSCLC 116% | NCI-H522 lung 92.2% | A549/ATCC NSCLC 104% | 786-0 renal 113% | COLO 205 colon 106%

COCCn1cc(-c2nc(-c3cc4cccnc4[nH]3)cs2)c2cc(OC)ccc21
inactive: NCI-H226 lung 28.8% | NCI-H322M lung 21.2% | HOP-62 NSCLC 13.4% | NCI-H522 lung 41.6% | A549/ATCC NSCLC 24.8% | 786-0 renal 28.5% | COLO 205 colon 49.4%
active: NCI-H23 lung 8.67% | NCI-H460 lung 7.21% | HOP-92 NSCLC 4.04%

COc1ccc2c(c1)c(-c1nc(-c3c[nH]c4ccncc34)cs1)cn2C
active: NCI-H322M lung -31% | HOP-62 NSCLC -82.7% | NCI-H460 lung -78.2% | NCI-H522 lung -71.3% | A549/ATCC NSCLC -85.9% | 786-0 renal -91.6% | COLO 205 colon -81.7%
inactive: NCI-H23 lung 46.3% | NCI-H226 lung 48.7% | HOP-92 NSCLC 35.8%

C=CCn1c(C)nc2ccc(Nc3nc(Nc4ccc5nc(C)n(CC=C)c5c4)c4ccccc4n3)cc21
active: NCI-H322M lung -13.4% | HOP-62 NSCLC -61.5% | NCI-H460 lung -69.5% | NCI-H522 lung -90.7% | A549/ATCC NSCLC -83.1% | 786-0 renal -93.8% | COLO 205 colon -92.3%
inactive: NCI-H23 lung 32.8% | NCI-H226 lung 67.4% | HOP-92 NSCLC 43.2%

CC(=O)O[C@@H]1C[C@]2(C(C)C)O[C@@]1(C)[C@@H]1CCC(C)=C1[C@@H]2OC(=O)/C=C/c1ccccc1
inactive: NCI-H23 lung 95.3% | NCI-H226 lung 66.2% | NCI-H322M lung 93.4% | HOP-62 NSCLC 90.6% | NCI-H460 lung 94.2% | HOP-92 NSCLC 72.8% | NCI-H522 lung 73.3% | A549/ATCC NSCLC 82.3% | 786-0 renal 87.6% | COLO 205 colon 94.1%

CC(C)Cn1cnc2c(=O)[nH]c(N)nc21
inactive: NCI-H23 lung 99.3% | NCI-H226 lung 89.8% | NCI-H322M lung 99.9% | HOP-62 NSCLC 80.8% | NCI-H460 lung 110% | HOP-92 NSCLC 90.8% | NCI-H522 lung 70.8% | A549/ATCC NSCLC 85.4% | 786-0 renal 98.9% | COLO 205 colon 97.1%

CN(/C(N)=N/N=C/c1c2ccccc2cc2ccccc12)C1CCCCC1
active: HOP-92 NSCLC -5.84% | COLO 205 colon -55.5%
inactive: NCI-H23 lung 16.1% | NCI-H226 lung 64.3% | NCI-H322M lung 73.6% | HOP-62 NSCLC 75.8% | NCI-H460 lung 43.6% | NCI-H522 lung 40.9% | A549/ATCC NSCLC 43.4% | 786-0 renal 49.5%
